Results filed as inconclusive are left out. Activity calls are given as the source filed them.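 How the source made its calls, unless noted: active means efflux inhibition above 0.42, the validation set average plus 4 SD; inconclusive means no clear call, values can overlap the other calls; inactive means the rest.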
Experiments:
[1] = yeast TOR pathway RPL19A-GFP modulators, primary screen, cell-based, S. cerevisiae, multiplex flow cytometry (AID 1862; in the data active means percent of DMSO control GFP below about 86%;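 further: lower values mimic rapamycin by blocking the RPL19A rise seen in DMSO cells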); settings: S. cerevisiae RPL19A-GFP strain, flow cytometry fluorescence, 3 h; at 10 µM; stronger effect = lower value
[2] = modulators of MEP2-GFP levels in yeast, primary screen, S. cerevisiae, multiplex flow cytometry (AID 1867;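 active means GFP response, as percent of the DMSO control, above the screen-wide mean plus 3 SD, about 139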;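 further: median GFP channel fluorescence of barcode-gated MEP2-GFP cells measured by flow cytometry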); settings: S. cerevisiae MEP2-GFP strain, 3 h, at 10 µM, stronger effect = higher value, 100% means same as DMSO wells
[3] = modulators of CIT2-GFP expression in yeast, primary screen, S. cerevisiae, GFP fusion, multiplex flow cytometry (AID 1870;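 active means percent response above a set limit, the screen-wide mean plus 3 SD, cut at about 130% in these data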;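 further: barcoded CIT2-GFP strain pooled with four other GFP strains with rapamycin as positive control; median GFP fluorescence per well over plate mean of DMSO wells so 100% = DMSO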); settings: 3 h, at 10 µM, stronger effect = higher value
[4] = modulators of LAP4-GFP expression in yeast, primary screen, S. cerevisiae, multiplex flow cytometry (AID 1873;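 active means GFP signal, as percent of the solvent control, above the screen mean plus 3 SD, about 149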); settings: 3 h, at 10 µM, stronger effect = higher value
[5] = modulators of AGP1-GFP expression in yeast TOR pathway, primary screen, cell-based, multiplex flow cytometry, S. cerevisiae (AID 1887;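 active means GFP signal above the screen-wide mean plus 3 SD, that is over about 124.5% of the solvent control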;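 further: AGP1-GFP fusion strain of S. cerevisiae within a five-strain barcoded multiplex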); settings: 3 h, at 10 µM, stronger effect = higher value
[6] = inhibitors of CD8+ T cell-vesicle binding, pilot screen, LFA-1/ICAM-1 modulator project, MLPCN validation set, flow cytometry (AID 2523;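 active means response below a set limit, under 55% cells CD8-positive and vesicle-bound, and CD8 cells' 90th-percentile brightness under 279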;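 on vesicle binding response: mean PE anti-B7-1 fluorescence of CD8+ cells relative to row control; 100% = QL9-loaded vesicles with DMSO vehicle in the same plate row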); settings: 2C mouse CD8+ T cells, at 7 µM, stronger effect = lower value; double positive events: measured here: CD8+/vesicle+ event percentage
[7] = molecular target: Integrin beta-1 (Homo sapiens) + Integrin alpha-4 (Homo sapiens) (UniProt P13612+P05556); test: inhibition of HUTS-21 binding to VLA-4, pilot screen, VLA-4 allosteric modulator project, U937 cells, HUTS-21 mAb, flow cytometry, validation set (AID 2674;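 active means inhibition above 50%, about 3 SD of the validation set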;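 further: antibody binding induced by the VLA-4 ligand LDV present at three times its Kd; 0% = LDV ligand with antibody and no compound and 100% = antibody without LDV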); settings: HUTS-21 LIBS mAb binding, at 6.7 µM, stronger effect = higher value, binding induced by LDV ligand
Sequence of Integrin beta-1 (Homo sapiens) + Integrin alpha-4 (Homo sapiens) (P05556 whole entry, looked up): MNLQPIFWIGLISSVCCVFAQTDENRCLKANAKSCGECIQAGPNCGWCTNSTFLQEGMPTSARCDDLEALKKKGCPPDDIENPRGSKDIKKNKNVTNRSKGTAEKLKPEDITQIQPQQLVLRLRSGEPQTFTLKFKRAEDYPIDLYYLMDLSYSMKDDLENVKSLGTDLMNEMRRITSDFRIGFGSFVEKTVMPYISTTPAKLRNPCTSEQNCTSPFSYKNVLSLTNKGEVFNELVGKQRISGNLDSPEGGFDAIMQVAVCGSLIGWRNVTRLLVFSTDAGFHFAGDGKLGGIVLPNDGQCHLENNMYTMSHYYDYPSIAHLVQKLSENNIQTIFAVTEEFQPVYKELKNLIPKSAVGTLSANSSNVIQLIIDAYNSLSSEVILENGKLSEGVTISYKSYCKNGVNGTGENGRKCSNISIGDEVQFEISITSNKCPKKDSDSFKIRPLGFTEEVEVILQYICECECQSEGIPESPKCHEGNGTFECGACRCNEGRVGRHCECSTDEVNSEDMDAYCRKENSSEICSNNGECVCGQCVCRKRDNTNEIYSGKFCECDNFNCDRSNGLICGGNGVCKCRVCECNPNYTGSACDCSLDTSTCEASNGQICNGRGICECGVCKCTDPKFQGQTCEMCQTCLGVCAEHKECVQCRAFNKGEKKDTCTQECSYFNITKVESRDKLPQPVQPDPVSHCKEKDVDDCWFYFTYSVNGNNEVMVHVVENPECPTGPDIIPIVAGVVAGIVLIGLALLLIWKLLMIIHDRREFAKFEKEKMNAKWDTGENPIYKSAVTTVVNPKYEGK
Sequence of Integrin beta-1 (Homo sapiens) + Integrin alpha-4 (Homo sapiens) (P13612 whole entry, looked up): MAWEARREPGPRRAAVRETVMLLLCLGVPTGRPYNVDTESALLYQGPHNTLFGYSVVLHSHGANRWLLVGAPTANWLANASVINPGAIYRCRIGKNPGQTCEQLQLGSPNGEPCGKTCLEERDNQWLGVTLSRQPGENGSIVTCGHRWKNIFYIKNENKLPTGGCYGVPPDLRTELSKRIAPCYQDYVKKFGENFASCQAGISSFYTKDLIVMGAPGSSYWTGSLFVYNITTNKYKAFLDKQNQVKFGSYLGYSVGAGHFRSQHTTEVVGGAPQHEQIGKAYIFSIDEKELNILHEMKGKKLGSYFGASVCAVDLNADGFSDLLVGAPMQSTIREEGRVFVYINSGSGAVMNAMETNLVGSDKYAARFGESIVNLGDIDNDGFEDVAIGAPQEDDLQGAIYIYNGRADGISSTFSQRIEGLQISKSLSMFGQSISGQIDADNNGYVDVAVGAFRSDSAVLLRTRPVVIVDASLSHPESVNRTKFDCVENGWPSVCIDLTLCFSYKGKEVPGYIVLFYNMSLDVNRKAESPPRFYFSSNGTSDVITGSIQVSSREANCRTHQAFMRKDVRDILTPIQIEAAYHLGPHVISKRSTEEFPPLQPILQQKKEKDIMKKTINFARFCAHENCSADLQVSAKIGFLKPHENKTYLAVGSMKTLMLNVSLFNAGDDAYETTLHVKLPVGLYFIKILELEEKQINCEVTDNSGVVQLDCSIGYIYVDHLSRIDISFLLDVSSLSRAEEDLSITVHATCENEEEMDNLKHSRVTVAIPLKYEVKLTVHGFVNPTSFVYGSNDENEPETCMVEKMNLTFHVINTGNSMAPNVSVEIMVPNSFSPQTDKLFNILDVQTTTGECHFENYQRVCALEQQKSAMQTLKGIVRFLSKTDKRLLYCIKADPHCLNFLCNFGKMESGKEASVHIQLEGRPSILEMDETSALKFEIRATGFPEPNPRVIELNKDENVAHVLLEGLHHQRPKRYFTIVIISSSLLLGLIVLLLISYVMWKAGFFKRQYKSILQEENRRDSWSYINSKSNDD

[8] = superoxide lowering in aged yeast cells, pilot screen, validation compound set (AID 2706;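 active means superoxide response below 65% of plate, a cut near 3 SD across the whole screen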;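 further: yeast exposed to compound for one week at 30 degrees C before staining; 100% = mean of all compound wells on the same plate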); settings: S. cerevisiae aging, superoxide DHE fluorescence; at 10 µM; stronger effect = lower value
[9] = molecular target: Beta-adrenergic receptor kinase 1 (Homo sapiens) (UniProt P25098); test: GRK2 binders displacing RNA aptamer, biochemical, validation, human GRK2, bead flow cytometry (AID 488806;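 active means aptamer binding inhibition above 30%, about 3 SD of noise from non-fluorescent compounds; inactive means inhibition at or below 30%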); settings: bead-bound GRK2, FAM-aptamer displacement, at 10 µM, stronger effect = higher value
Sequence of Beta-adrenergic receptor kinase 1 (Homo sapiens) (P25098 whole entry, looked up): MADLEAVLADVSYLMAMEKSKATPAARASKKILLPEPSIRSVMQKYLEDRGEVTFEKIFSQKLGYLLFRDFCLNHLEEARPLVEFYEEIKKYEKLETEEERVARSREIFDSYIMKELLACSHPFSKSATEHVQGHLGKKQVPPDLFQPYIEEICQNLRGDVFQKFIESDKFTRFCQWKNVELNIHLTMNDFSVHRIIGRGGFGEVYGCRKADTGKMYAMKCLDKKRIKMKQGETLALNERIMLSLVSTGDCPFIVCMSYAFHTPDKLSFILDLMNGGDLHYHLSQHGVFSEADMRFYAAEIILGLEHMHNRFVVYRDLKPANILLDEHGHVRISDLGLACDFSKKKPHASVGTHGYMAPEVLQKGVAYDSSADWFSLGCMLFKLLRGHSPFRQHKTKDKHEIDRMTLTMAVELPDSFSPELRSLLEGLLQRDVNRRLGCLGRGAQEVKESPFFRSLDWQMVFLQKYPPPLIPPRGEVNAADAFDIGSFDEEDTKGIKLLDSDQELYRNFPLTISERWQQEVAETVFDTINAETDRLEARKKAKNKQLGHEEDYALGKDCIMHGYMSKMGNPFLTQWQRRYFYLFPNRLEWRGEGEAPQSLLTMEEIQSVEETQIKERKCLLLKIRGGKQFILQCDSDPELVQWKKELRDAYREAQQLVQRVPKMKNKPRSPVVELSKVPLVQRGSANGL

[10] = molecular target: Beta-2 adrenergic receptor (Homo sapiens) (UniProt P07550); test: beta2AR agonists driving receptor internalization, pilot screen, cell-based, FAP fluorogen, flow cytometry, validation set (AID 504459;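 active means percent response above 42, roughly 3 SD of non-fluorescent test compounds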;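 further: agonist-driven loss of surface beta2AR via internalization measured by FAP dye flow cytometry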); settings: Am2.2-beta2AR cells, FAP surface receptor flow cytometry; at 10 µM; stronger effect = higher value
Sequence of Beta-2 adrenergic receptor (Homo sapiens) (P07550 whole entry, looked up): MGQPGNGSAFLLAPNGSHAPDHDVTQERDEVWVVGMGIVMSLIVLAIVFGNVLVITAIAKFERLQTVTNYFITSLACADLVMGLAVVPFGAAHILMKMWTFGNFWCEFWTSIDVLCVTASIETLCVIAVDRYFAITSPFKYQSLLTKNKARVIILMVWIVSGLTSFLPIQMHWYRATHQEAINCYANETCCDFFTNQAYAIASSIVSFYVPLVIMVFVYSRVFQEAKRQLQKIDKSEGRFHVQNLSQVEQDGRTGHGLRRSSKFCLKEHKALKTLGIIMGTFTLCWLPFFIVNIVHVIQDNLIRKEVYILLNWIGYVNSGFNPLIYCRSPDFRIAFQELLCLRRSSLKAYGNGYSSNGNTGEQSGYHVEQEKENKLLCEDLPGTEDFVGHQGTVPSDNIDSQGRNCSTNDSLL

[11] = molecular target: AP-2 complex subunit beta (Homo sapiens) (UniProt P63010); test: inhibitors of arrestin peptide binding to AP2, pilot screen, biochemical, validation set, GST-AP2 beads, flow cytometry (AID 504541;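 active means inhibition above 54%, about 3 SD of non-fluorescent compounds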;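 further: AP2 carries R879A mutation and is captured from E. coli lysate; bead-bound FITC arrestin peptide fluorescence measuring arrestin peptide binding to AP2; 0% = DMSO wells and 100% = excess unlabeled arrestin peptide control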); settings: FITC arrestin peptide, at 10 µM, stronger effect = higher value, AP2 beta2 appendage fragment, R879A mutant
Sequence of AP-2 complex subunit beta (Homo sapiens) (P63010 whole entry, looked up, the tested form may be a part, one chain of several): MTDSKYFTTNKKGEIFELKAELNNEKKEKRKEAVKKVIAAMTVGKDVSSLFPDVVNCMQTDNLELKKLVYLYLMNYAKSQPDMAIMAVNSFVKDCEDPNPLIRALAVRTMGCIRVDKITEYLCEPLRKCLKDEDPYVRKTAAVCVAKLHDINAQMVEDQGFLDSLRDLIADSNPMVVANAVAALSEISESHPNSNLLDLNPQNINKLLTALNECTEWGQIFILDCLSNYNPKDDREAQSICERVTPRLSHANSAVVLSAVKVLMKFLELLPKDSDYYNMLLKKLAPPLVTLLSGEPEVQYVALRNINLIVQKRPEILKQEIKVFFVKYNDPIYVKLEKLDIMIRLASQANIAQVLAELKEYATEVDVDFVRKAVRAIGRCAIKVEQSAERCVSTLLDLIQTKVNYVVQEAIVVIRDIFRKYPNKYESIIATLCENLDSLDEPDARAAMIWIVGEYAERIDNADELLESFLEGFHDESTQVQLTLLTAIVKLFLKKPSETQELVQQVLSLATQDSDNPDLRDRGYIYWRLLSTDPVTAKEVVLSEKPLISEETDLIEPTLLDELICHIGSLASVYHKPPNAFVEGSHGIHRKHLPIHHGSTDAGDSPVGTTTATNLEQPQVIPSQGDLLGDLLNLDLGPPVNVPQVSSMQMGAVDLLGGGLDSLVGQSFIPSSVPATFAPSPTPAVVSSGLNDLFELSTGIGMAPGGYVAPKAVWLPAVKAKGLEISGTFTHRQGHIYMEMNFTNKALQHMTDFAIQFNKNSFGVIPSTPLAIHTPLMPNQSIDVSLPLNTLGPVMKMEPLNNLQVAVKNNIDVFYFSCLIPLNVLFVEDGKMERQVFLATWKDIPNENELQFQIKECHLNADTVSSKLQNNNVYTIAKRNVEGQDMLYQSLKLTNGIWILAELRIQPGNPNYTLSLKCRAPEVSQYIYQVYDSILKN

[12] = yeast V-ATPase proton transport modulators, S. cerevisiae, pHLuorin, HTS validation (AID 504600; in the data active means response above about 15%;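 further: plate controls were DMSO for no effect and reference compound for full effect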); settings: S. cerevisiae pHLuorin cytosolic pH, at 10 µM, stronger effect = higher value
[13] = tested on: anti-desmoglein-3 scFv antibody binding to human DSG3; test: inhibitors of anti-DSG3 scFv binding to DSG3, pilot screen, biochemical, validation compound set, bead-based, flow cytometry (AID 588368;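 active means binding below the plate cutoff, the plate median minus 3 SD, with a reading above zero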;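 further: signal is the median channel fluorescence of bead-bound GFP antibody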); settings: Protein G beads, DSG3-Fc, scFv-GFP binding, at 10 µM, stronger effect = lower value
[14] = inhibitors of fungal efflux pumps CDR1, CDR2, MDR1, pilot screen, validation compound set, multiplex, phenotypic (AID 588506);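 further: Nile Red retained in cells so higher fluorescence means more efflux inhibition; 0 = negative control wells and 1 = enniatin B 25 µM full block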; settings: S. cerevisiae pump-expressing triplex, Nile Red efflux flow cytometry; at 10 µM; stronger effect = higher value; the pumps come from Candida albicans
[15] = molecular target: ATP-binding cassette sub-family B member 6 (Homo sapiens) (UniProt Q9NP58); test: ABCB6 transporter inhibitors, pilot screen, K562-ABCB6 cells, flow cytometry, validation set (AID 588550;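 active means inhibition above the screen-wide mean plus 3 SD, about 51%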;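 further: 0% = DMSO wells and 100% = benzethonium chloride 70 µM positive control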); settings: K562-ABCB6 porphyrin accumulation, 1 h, at 10 µM, stronger effect = higher value
Sequence of ATP-binding cassette sub-family B member 6 (Homo sapiens) (Q9NP58 whole entry, looked up): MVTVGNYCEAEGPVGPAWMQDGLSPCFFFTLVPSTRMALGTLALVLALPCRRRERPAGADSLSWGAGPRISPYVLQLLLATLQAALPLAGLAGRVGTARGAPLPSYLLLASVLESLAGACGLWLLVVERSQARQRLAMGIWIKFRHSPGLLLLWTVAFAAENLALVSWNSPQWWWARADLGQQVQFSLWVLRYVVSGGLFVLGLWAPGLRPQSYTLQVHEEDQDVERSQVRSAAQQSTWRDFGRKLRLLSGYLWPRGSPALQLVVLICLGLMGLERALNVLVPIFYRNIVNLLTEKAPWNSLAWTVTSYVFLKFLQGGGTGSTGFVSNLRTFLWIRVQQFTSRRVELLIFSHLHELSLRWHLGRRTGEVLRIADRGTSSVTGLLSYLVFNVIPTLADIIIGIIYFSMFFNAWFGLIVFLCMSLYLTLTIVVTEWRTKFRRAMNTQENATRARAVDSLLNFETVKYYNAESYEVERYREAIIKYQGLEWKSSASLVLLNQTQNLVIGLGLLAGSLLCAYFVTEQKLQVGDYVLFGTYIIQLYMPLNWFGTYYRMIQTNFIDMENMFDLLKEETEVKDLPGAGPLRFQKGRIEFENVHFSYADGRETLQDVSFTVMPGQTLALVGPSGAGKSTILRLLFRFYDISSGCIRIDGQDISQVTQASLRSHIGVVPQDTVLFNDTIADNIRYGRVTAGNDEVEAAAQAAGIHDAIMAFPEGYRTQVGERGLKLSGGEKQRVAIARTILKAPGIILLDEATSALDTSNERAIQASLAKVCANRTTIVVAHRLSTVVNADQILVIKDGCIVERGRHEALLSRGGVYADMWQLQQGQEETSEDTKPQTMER

[16] = promoters of myeloid differentiation in arrested cells, primary screen, cell-based, GFP/MAC1 double positive, flow cytometry, validation set (AID 588685;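 active means differentiation response of at least 50%, scaled between solvent and reference control, from cells with both markers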;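 further: compound exposure lasts four days before antibody staining and flow analysis; 0% = DMSO wells and 100% = 5 µM fulvestrant positive control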); settings: ER-HoxA9 marrow cells, stronger effect = higher value, normalized: vehicle 0, fulvestrant 100

Structure (SMILES)	percent of DMSO control GFP [1]	GFP response vs DMSO [2]	percent response of DMSO control [3]	GFP response vs DMSO [4]	GFP response, % of DMSO [5]	double positive events [6]	vesicle binding response [6]	inhibition [7]	superoxide response (% of plate) [8]	aptamer binding inhibition [9]	response [10]	inhibition [11]	response [12]	binding (% of control) [13]	efflux inhibition (fraction of control) [14]	inhibition [15]	differentiation response [16]
O=C(NC(=S)Nc1nc(-c2ccccc2)cs1)c1ccco1	90.9% (inactive)	132% (inactive)	102% (inactive)	85.3% (inactive)	87.3% (inactive)	55.7%	164% (inactive)	1.61% (inactive)	110% (inactive)	3% (inactive)	-23.9% (inactive)	16.9% (inactive)	-1.38% (inactive)	102% (inactive)	0.12 (inactive)	7% (inactive)	5.73% (inactive)
COc1ccc(C2NC(=O)c3ccccc3O2)c(OC)c1OC (stereo not drawn)	105% (inactive)	104% (inactive)	111% (inactive)	101% (inactive)	104% (inactive)	61.2%	200% (inactive)	-7.72% (inactive)	89.7% (inactive)	5% (inactive)	-12.7% (inactive)	-2.37% (inactive)	1.87% (inactive)	95.5% (inactive)	0.11 (inactive)	0% (inactive)	-1.71% (inactive)
Cc1nc2cc3ccccc3cc2c(=O)[nH]1	102% (inactive)	106% (inactive)	101% (inactive)	104% (inactive)	96.6% (inactive)	60.4%	160% (inactive)	-26.1% (inactive)	104% (inactive)	6% (inactive)	9.81% (inactive)	-19.1% (inactive)	1.08% (inactive)	98% (inactive)	0.07 (inactive)	-9% (inactive)	-2.64% (inactive)
CCOC(=O)C1(Cc2cccc(Cl)c2)CCCN(C2CCN(C(C)=O)CC2)C1 (stereo not drawn)	101% (inactive)	101% (inactive)	102% (inactive)	101% (inactive)	100% (inactive)	60.5%	42.6% (inactive)	-7.72% (inactive)	106% (inactive)	-3% (inactive)	-8.31% (inactive)	34.6% (inactive)	-5.5% (inactive)	177% (inactive)	-0.1 (inactive)	13% (inactive)	-0.73% (inactive)
CC1=NN(c2ccccc2)C(=O)C1	108% (inactive)	106% (inactive)	109% (inactive)	99.1% (inactive)	111% (inactive)	62.5%	206% (inactive)	-14.5% (inactive)	91% (inactive)	-3% (inactive)	3.52% (inactive)	-6.32% (inactive)	0.56% (inactive)	101% (inactive)	-0.1 (inactive)	-1% (inactive)	2.74% (inactive)
COc1ccc(-c2cc(=Nc3ccc(C)cc3)c3ccccc3o2)cc1	97.3% (inactive)	106% (inactive)	93.8% (inactive)	132% (inactive)	104% (inactive)	60.2%	195% (inactive)	16.8% (inactive)	99.5% (inactive)	0% (inactive)	-21.4% (inactive)	-0.02% (inactive)	7.52% (inactive)	97.3% (inactive)	-0.04 (inactive)	5% (inactive)	-9.91% (inactive)
COc1ccc(O)c(C2=Nc3ccccc3N=C(c3ccccc3)C2)c1	94.6% (inactive)	126% (inactive)	116% (inactive)	71.5% (inactive)	85.2% (inactive)	58.3%	139% (inactive)	-10% (inactive)	96.7% (inactive)	4% (inactive)	-11.7% (inactive)	13% (inactive)	-3.39% (inactive)	96.9% (inactive)	0.34 (inactive)	12% (inactive)	2.46% (inactive)
Cc1ccc2[nH]c(=O)c(Cc3ccccc3)c(O)c2c1	102% (inactive)	105% (inactive)	107% (inactive)	94.7% (inactive)	102% (inactive)	60.7%	224% (inactive)	3.7% (inactive)	105% (inactive)	0% (inactive)	-3.71% (inactive)	-9.35% (inactive)	4.49% (inactive)	90.6% (inactive)	-0.07 (inactive)	-1% (inactive)	-8.55% (inactive)
COc1ccc(C2C3=C(OC(C)=O)c4ccccc4C3=Nc3c2c(=O)n(C)c(=O)n3C)cc1 (stereo not drawn)	105% (inactive)	94.6% (inactive)	106% (inactive)	105% (inactive)	103% (inactive)	58.8%	127% (inactive)	1.59% (inactive)	98.4% (inactive)	-1% (inactive)	-14.8% (inactive)	0.59% (inactive)	-2.42% (inactive)	102% (inactive)	-0.02 (inactive)	4% (inactive)	-11.9% (inactive)
COc1ccc(-c2c3c(=O)n(C)c(=O)n(C)c3cn2C2CCCCC2)cc1	95.2% (inactive)	109% (inactive)	88.2% (inactive)	113% (inactive)	92.6% (inactive)	58.5%	132% (inactive)	-14.1% (inactive)	106% (inactive)	-1% (inactive)	14.9% (inactive)	1.05% (inactive)	2.1% (inactive)	95.5% (inactive)	0.05 (inactive)	9% (inactive)	-16.8% (inactive)
COc1ccc(C2C(C(=O)c3ccco3)=C(O)C(=O)N2CC2CCCO2)cc1 (stereo not drawn)	102% (inactive)	105% (inactive)	104% (inactive)	99.3% (inactive)	95.3% (inactive)	62.9%	351% (inactive)	-7.72% (inactive)	105% (inactive)	3% (inactive)	-3.98% (inactive)	25.3% (inactive)	-4.81% (inactive)	98.9% (inactive)	0.05 (inactive)	3% (inactive)	-5.62% (inactive)
CC(=O)N(CCC(Cc1ccccc1)c1ccc2c(c1)OCO2)Cc1ccc(Cl)cc1 (stereo not drawn)	93.9% (inactive)	113% (inactive)	103% (inactive)	79.2% (inactive)	92.2% (inactive)	59.9%	165% (inactive)	-9.06% (inactive)	102% (inactive)	-1% (inactive)	-1.43% (inactive)	-8.25% (inactive)	-2% (inactive)	104% (inactive)	0.05 (inactive)	6% (inactive)	-3.28% (inactive)
CC(=O)N(CCC(Cc1ccccc1)c1ccco1)Cc1ccco1 (stereo not drawn)	88.7% (inactive)	145% (active)	104% (inactive)	77.6% (inactive)	77.1% (inactive)	68.1%	172% (inactive)	-0.33% (inactive)	96.2% (inactive)	1% (inactive)	5.89% (inactive)	13.6% (inactive)	-4.34% (inactive)	97.4% (inactive)	-0.06 (inactive)	5% (inactive)	-3.28% (inactive)
NC(=O)[C@@H]1[C@@H]2C(=O)N(c3ccc(F)cc3)C(=O)[C@@H]2[C@H]2C=Cc3ccccc3N21	104% (inactive)	105% (inactive)	112% (inactive)	100% (inactive)	102% (inactive)	63%	126% (inactive)	-80.5% (inactive)	103% (inactive)	6% (inactive)	4.67% (inactive)	-25.9% (inactive)	-0.45% (inactive)	104% (inactive)	-0.12 (inactive)	-37% (inactive)	3.45% (inactive)
CCOCCCNCc1cn(-c2ccc(F)cc2F)nc1-c1ccccc1C	103% (inactive)	98.3% (inactive)	109% (inactive)	93.3% (inactive)	102% (inactive)	61.9%	200% (inactive)	-1.49% (inactive)	101% (inactive)	1% (inactive)	-8.93% (inactive)	14.5% (inactive)	4.59% (inactive)	94.2% (inactive)	-0.07 (inactive)	-10% (inactive)	-1.71% (inactive)
O=C(NC(=S)N1CCCCC1)c1cccnc1	102% (inactive)	95.1% (inactive)	97.8% (inactive)	108% (inactive)	99.4% (inactive)	60.8%	95.6% (inactive)	11% (inactive)	89.9% (inactive)	-3% (inactive)	-0.16% (inactive)	-15.4% (inactive)	-2.13% (inactive)	93.3% (inactive)	-0.07 (inactive)	-15% (inactive)	21.8% (inactive)
COc1ccc(/C=C\c2cc(OC)c(OC)cc2CC[N+](C)(C)C)cc1OC	96.3% (inactive)	102% (inactive)	101% (inactive)	122% (inactive)	103% (inactive)	57.8%	216% (inactive)	-4.52% (inactive)	108% (inactive)	-3% (inactive)	-7.25% (inactive)	-9.15% (inactive)	0.95% (inactive)	103% (inactive)	0.26 (inactive)	2% (inactive)	-0.8% (inactive)
O[C@H]1COC2C1OC[C@@H]2O (stereo partly drawn)	99% (inactive)	107% (inactive)	102% (inactive)	115% (inactive)	118% (inactive)	58.3%	204% (inactive)	1.44% (inactive)	87.6% (inactive)	0% (inactive)	-28.6% (inactive)	3.72% (inactive)	1.96% (inactive)	104% (inactive)	0 (inactive)	2% (inactive)	-4.99% (inactive)
CC[C@H]1CN2CCc3cc(OC)c(OC)cc3[C@@H]2C[C@@H]1C[C@H]1NCCc2cc(OC)c(OC)cc21	110% (inactive)	103% (inactive)	94.5% (inactive)	106% (inactive)	99.9% (inactive)	60.1%	140% (inactive)	-27.9% (inactive)	86.3% (inactive)	-7% (inactive)	10.4% (inactive)	3.93% (inactive)	-3.02% (inactive)	106% (inactive)	-0.24 (inactive)	-66% (inactive)	14.4% (inactive)
